Only some compounds are listed: those with a hit (about 3.9% of all), similar ones and a draw of the others.
CDK5 p35 inh – inhibitors of human CDK5/p35 kinase. inhibition, % at 10 µM. actives 0.01% (n = 330,000). Q00535+Q15078. Recombinant CDK5/p35, ADP-Glo luminescence, 60 min;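 active = highest replicate inhibition of at least 50% and at least 75% of replicates reaching 50%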
ALR H2O2 inh – inhibitors of human sulfhydryl oxidase ALR. purified ALR, DTT oxidation, H2O2 HRP-luminol luminescence. AID 485317. P55789. inhibition, % (no concentration beside the values). actives 3.8% (n = 290,000);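 active = mean replicate inhibition above about 79%, with every replicate also reaching it, limit read from the data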
Target sequence (P55789 whole entry, looked up): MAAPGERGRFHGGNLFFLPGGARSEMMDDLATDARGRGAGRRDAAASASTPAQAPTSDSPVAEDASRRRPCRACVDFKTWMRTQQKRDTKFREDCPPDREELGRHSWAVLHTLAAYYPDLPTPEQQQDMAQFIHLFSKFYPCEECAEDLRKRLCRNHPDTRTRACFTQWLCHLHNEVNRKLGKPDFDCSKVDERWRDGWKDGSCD
SUMO Mot1 rescue – SUMOylation pathway inhibition by Mot1-301 growth rescue | S. cerevisiae Mot1-301 growth rescue, ATP luminescence, 38.5C; percent above DMSO median, 100 means doubled | growth rescue, % at 18.8 µM | actives 1% (n = 320,000) | AID 2716;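 active = every valid replicate shows activation above 250% relative to neutral control wells; inactive = the rest, any valid replicate at or below 250%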
NSD2 inh – blocks human histone methyltransferase NSD2; O96028; NSD2 peptide methylation, AlphaScreen, 120 min; inhibition, % at 12.5 µM; actives 0.54% (n = 310,000); in the data active = inhibition above about 50%
Casp6 inh – inhibitors of human caspase-6 | purified caspase-6, Z-VEID-R110 cleavage fluorescence | P55212 | inhibition, % at 12.5 µM | actives 0.53% (n = 350,000) | AID 686996;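 active = mean inhibition across replicates at least about 35%, with every replicate also reaching that limit, limit read from the data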
Target sequence (P55212 24-179 limits assumed): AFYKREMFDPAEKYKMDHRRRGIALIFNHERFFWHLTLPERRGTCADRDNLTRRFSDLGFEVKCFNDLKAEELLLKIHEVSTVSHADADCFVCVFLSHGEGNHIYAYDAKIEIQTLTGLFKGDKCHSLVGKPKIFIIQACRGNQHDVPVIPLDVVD
Target sequence (P55212 194-293 limits assumed): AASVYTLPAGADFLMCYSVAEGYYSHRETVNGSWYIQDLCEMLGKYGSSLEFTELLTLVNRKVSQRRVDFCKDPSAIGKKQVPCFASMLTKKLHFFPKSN
N-glyco inh – blocks N-linked glycosylation in D54 reporter cells; D54 ERlucT glycosylation luciferase reporter, 24 h; percent of 100 nM tunicamycin response; actives 0.23% (n = 360,000); reporter increase, % at 12.5 µM;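 active = mean luciferase reporter signal, scaled so untreated is 0 and the glycosylation-blocking control 100, at or above a set limit in every replicate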;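 note: luciferase carries N-glycosylation sites so blocking glycosylation raises the light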
A number is an active result; - = inactive; . = no result given.

SMILES | CDK5 p35 inh | ALR H2O2 inh | SUMO Mot1 rescue | NSD2 inh | Casp6 inh | N-glyco inh
CCN(CC)CCNC(=O)c1cc(-c2ccc(Br)s2)nc2ccccc12 | - | - | - | - | - | -
CCc1c(C)[nH]n(-c2nc(-c3ccccc3)cs2)c1=O | - | 97 | - | - | - | -
Cc1cc(C)cc(NC(=O)CSc2nc3nc(C)cc(C)c3c(=O)[nH]2)c1 | - | 99 | - | - | - | -
Cn1cnc([N+](=O)[O-])c1SCC(O)CN1CCCCC1 (configuration not stated) | - | - | - | - | - | -
O=C(C[C@H]1CC[C@@H](NC(=O)Nc2ccccc2F)[C@@H](CO)O1)NCc1ccc(Cl)cc1 | . | . | . | . | - | .
Cc1noc(C)c1S(=O)(=O)Nc1ccc2c(c1)C(=O)N([C@@H](C)CO)C[C@@H](C)[C@@H](CN(C)C(=O)NC(C)C)OCCCC[C@@H](C)O2 | . | . | . | . | - | .
O=S(c1ccccc1O)S(=O)c1ccccc1O (configuration not stated) | - | . | . | - | 62 | -
Cc1ccc(CNc2ccc(CNc3ncn[nH]3)cc2)cc1 | - | - | - | - | . | -
CN(C)C(=O)C[C@H]1CC[C@H]2[C@@H](COc3ccc(NC(=O)C4CCOCC4)cc3C(=O)N2C)O1 | . | . | . | . | - | .
COc1cccc(/C=N/n2c(-c3cc(C)[nH]n3)n[nH]c2=S)c1OC | - | 96.5 | - | - | - | -
O=S(=O)(Cc1ccccc1Cl)N1CCN(Cc2ccc3c(c2)OCO3)CC1 | - | - | 277 | - | . | -
COc1ccc(/C=C2/CCc3ccccc3C2=O)cc1OC | - | - | - | - | . | -
CCN(CC)CCNC(=O)c1ccc2c(c1NCCO)C(=O)c1ccccc1C2=O | . | - | - | . | 36 | -
C[C@@H]1CN([C@H](C)CO)C(=O)Cc2cc(NS(C)(=O)=O)ccc2O[C@H]1CN(C)C(=O)Nc1cccc2ccccc12 | . | . | . | . | - | .
CC(=O)Nc1ccc(O)cc1 | - | 99.4 | - | . | - | -
Cc1ccc2nc3c(c(Nc4cccc(O)c4)c2c1)CCC3 | - | 98 | - | - | - | -
C/C=C/c1cnc2c(c1)C(=O)N([C@@H](C)CO)C[C@H](C)[C@H](CN(C)C(=O)Nc1ccc(OC)cc1)O2 | . | . | . | . | - | .
CCCS(=O)(=O)N1CCCC(C(=O)NCCCN(CC)c2cccc(C)c2)C1 (configuration not stated) | - | 98.7 | - | - | . | -
O=C(c1ccc(F)cc1)c1c[nH]c(C(=O)NCC2CCCO2)c1 (configuration not stated) | . | . | . | - | . | .
CS(=O)(=O)Nc1ccc2c(c1)[C@@H]1C[C@@H](CC(=O)NCc3ccccn3)O[C@H](CO)[C@@H]1O2 | . | . | . | . | - | .
Cc1ccc(N/N=C/c2cccnc2)cc1 | - | 100.7 | 289.2 | - | . | -
CSc1nc(/C=C2\C=Nc3ccccc32)c(O)n1C | - | 85.4 | - | - | . | -
O=C1CC(c2ccc(O)cc2)Oc2cc(O)cc(O)c21 (configuration not stated) | - | 99 | - | . | - | -
C[C@@H]1CN([C@@H](C)CO)S(=O)(=O)c2ccc(-c3ccccc3)cc2O[C@H]1CN(C)C | . | . | . | . | - | .
CCn1c2ccccc2c2cc(NC(=O)C(=O)N3CCOCC3)ccc21 | - | 91 | - | - | . | -
SMILES | CDK5 p35 inh | ALR H2O2 inh | SUMO Mot1 rescue | NSD2 inh | Casp6 inh | N-glyco inh
COc1ccc(N2CCN(CC(=O)NCc3ccc(Cl)cc3)CC2)cc1 | - | 89 | - | - | - | -
O=C1CC(c2ccc(O)c(O)c2)Oc2cc(O)cc(O)c21 (configuration not stated) | - | 99 | - | . | - | -
COC(=O)C1CCN(C(=O)CSc2nnc(-c3ccncc3)o2)CC1 | - | - | 312 | - | . | -
c1ccc2c(c1)CC/C2=N/Nc1nc2ccccc2[nH]1 | - | 99.1 | - | - | - | -
Cc1ccc(S(=O)(=O)N(C)C[C@H]2Oc3ccc(NC(=O)Cc4ccccc4)cc3C(=O)N([C@H](C)CO)C[C@H]2C)cc1 | . | . | . | . | - | .
O=C(C[C@H]1C[C@H]2c3cc(NS(=O)(=O)c4ccc(F)cc4)ccc3O[C@H]2[C@@H](CO)O1)NCc1cccc(F)c1 | . | . | . | . | - | .
CO[C@H](CN(C)C(=O)c1cnccn1)[C@H](C)CN([C@@H](C)CO)S(=O)(=O)c1ccccc1 | . | . | . | . | - | .
CCOC(=O)c1ccc2nc(C)c(C)nc2c1 | - | . | - | - | - | -
COc1cccc(C#Cc2ccc([C@@H]3[C@H]4CN(C(=O)Cc5cccnc5)CC(=O)N4[C@H]3CO)cc2)c1 | . | . | . | . | - | .
N#CC1=C(N)Oc2cc(O)c(Cl)cc2C1c1ccccc1F (configuration not stated) | - | - | - | - | 44.1 | -
CC(=O)Nc1sc(C)c(C)c1C(=O)OCC(=O)Nc1cccc(C)c1 | - | - | - | - | - | 66
COc1cc(S(=O)(=O)Nc2cccc3cn[nH]c23)c(OC)cc1C | - | - | - | - | - | -
COc1ccc(-n2c(CNC(=O)COc3ccc(Cl)cc3)n[nH]c2=S)cc1 | - | 88 | - | - | - | -
COc1cccc(N2CCN(CC(=O)NCc3cccs3)CC2)c1 | - | 99 | - | - | . | -
CCOC(=O)N1CCN(C(=O)Cc2ccccc2[N+](=O)[O-])CC1 | - | - | - | - | 35 | -
Cc1ccc(N/N=C/c2ccncc2)cc1 | - | 99.2 | - | - | - | -
O=C1CC(c2ccccc2)Oc2cc(O)cc(O)c21 (configuration not stated) | - | - | - | . | - | -
Oc1ccc(C(=S)N2CCCC2)cc1 | - | - | - | - | - | -
COCCCNC(=S)N/N=C/c1ccc(O)cc1 | - | 99.5 | - | - | - | -
O=C(C[C@@H]1CC[C@H]2[C@@H](COC[C@@H](O)CN2Cc2ccc(Oc3ccccc3)cc2)O1)N1CCc2ccccc2C1 | . | . | . | . | - | .
C[C@](N)(Cc1ccc(O)c(O)c1)C(=O)O | - | . | . | . | 87 | -
COCC(=O)Nc1ccc2c(c1)C(=O)N(C)C[C@H](OC)[C@H](C)CN(CC1CCCCC1)[C@@H](C)CO2 | . | . | . | . | - | .
Cc1ccc(S(=O)(=O)NCC[C@@H]2CC[C@@H](NC(=O)c3ccccn3)[C@@H](CO)O2)cc1 | . | . | . | . | - | .
O=C(CSc1ccc(Br)cc1)NC1CCS(=O)(=O)C1 (configuration not stated) | - | . | - | - | - | -
CCOC(=O)c1ccc(NC(=O)CCc2ccc(CC)o2)cc1 | - | - | - | - | . | -
CCOC(=O)C1(CCOc2ccccc2)CCN(Cc2cc(OC)ccc2OC)CC1 | - | . | - | - | - | -
Oc1ccccc1C=Nc1ccccc1-c1nc2ccccc2[nH]1 | - | - | - | - | . | -
NS(=O)(=O)c1cc(C(=O)NC2CCSc3ccccc32)ccc1Cl (configuration not stated) | - | - | - | 180.4 | 79.9 | -
Cn1cnc([N+](=O)[O-])c1SCC(=O)NN | - | 88 | . | - | - | -
Cc1cccc(/C=N/n2c(-c3ccccc3)n[nH]c2=S)c1O | - | 91 | - | - | - | -
